In the library only some 1.8% were active in any assay of this set; here they are far more common.
GCN5L2 inh = inhibitors of human GCN5L2 histone acetyltransferase | AID 504327 | Potency, µM (highest dose often 58.9 µM), for the others: top-dose activity change, negative = inhibition, hits mostly inhibitors | hit rate 0.21% among 390,000 | GCN5L2 HAT assay, ThioGlo1 CoA-SH fluorescence
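Enzyme at 20nM final was mixed with library compounds for 15 min at room temperature. Peptide H3(1-25) at 75uM, acetyl-CoA at 70uM and ThioGlo1 at 50uM were then added. Plates were read immediately and after 20 min (Ex340nm/Em540nm).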
VDR inhibitor = blocks the human vitamin D receptor. P11473. VDR-SRC2-3 peptide fluorescence polarization, 2 h. Potency, µM, for inactives: max response, negative = inhibition, actives largely listed as inhibitors. hit rate 0.93% among 400,000. AID 504847
Target sequence (P11473 whole entry, looked up): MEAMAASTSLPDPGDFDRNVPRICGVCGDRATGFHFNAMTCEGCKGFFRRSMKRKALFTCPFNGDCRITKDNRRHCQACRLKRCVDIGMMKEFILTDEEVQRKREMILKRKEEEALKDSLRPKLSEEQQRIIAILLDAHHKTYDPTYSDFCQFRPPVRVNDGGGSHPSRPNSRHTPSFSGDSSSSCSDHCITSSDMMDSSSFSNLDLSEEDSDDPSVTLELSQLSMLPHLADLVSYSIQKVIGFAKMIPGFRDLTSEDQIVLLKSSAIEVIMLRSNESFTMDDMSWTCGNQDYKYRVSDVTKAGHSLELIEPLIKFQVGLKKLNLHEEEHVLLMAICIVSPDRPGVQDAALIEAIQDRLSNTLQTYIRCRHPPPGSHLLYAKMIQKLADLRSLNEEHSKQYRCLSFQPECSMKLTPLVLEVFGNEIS
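FP read-out; VDR + SRC2-3 coactivator peptide; 23 nl compound by pintool; 2 h RT incubation; reagents held at 4 deg C, protected from light.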
rTrxR1 inhibitor = inhibitors of rat thioredoxin reductase 1; O89049; recombinant rTrxR1, NADPH fluorescence consumption, selenite substrate; Potency, µM (series often up to 114 µM), without a hit: at the top dose activity change, negative = inhibition, actives largely listed as inhibitors; hit rate 1% among 390,000; note: nearly all actives have a fitted effect of over 65% in size
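Rat TrxR1 (90 nM in the dispensed reagent) was pre-reduced with 400 uM NADPH for 5 min at room temperature, then incubated with compound for 15 min. After 400 uM selenite was added, NADPH fluorescence (Ex 340/Em 450 nm) was followed for 8 min.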
TrxR1 substrate = substrates of rat thioredoxin reductase 1; O89049; purified TrxR1 substrate turnover, NADPH consumption readout; Potency, µM (series often up to 114 µM), for inactives: top-dose activity change, negative = substrate turnover; hit rate 0.01% among 390,000; AID 588456; note: nearly all actives have a fitted effect of over 50% in size
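Rat TrxR1, dispensed at 90 nM, was prereduced with 400 uM NADPH (final) for 5 min at ~22 deg C, then incubated with compound 15 min before 400 uM selenite. A first-read NADPH fluorescence drop versus no-compound background flagged substrates.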
Numbers without * were called inactive; ? = inconclusive; · = not tested or not shown; ! = not active in a repeat; [ ] = remark or other dose. Calls come from the whole dose curve; as a rule, active = well fitted curve in the direction sought with a large enough effect; inconclusive = small, poorly fitted or top-dose-only effect, or another doubt; inactive = no such curve, though single readings can be large; an effect the other way counts as inactive or inconclusive. % is set by controls: 0 for no effect and ±100 for the full control effect; potency is the fitted concentration of half-maximal effect.

SMILES	GCN5L2 inh	VDR inhibitor	rTrxR1 inhibitor	TrxR1 substrate
CN1C2C=C3C(C#N)=C(N)C(C#N)(C#N)C(c4ccc(Br)cc4)C3C1CC2 (configuration not stated)	-7%	?	-16%	14%
Fc1cccc(/C=C2\CCCC3=C2NC(=S)NC3c2cccc(F)c2)c1 (configuration not stated)	-2%	79µM*	-16%	-5%
CCCc1cc(=O)oc2cc(C)cc(OCC(=O)Nc3ccc(S(N)(=O)=O)cc3)c12	-6%	-23%	20µM*	-5%
CC(C)(C)CC(C)(C)N=C1Nc2ccc(Cl)cc2NC12C[C@H]1CCC(=O)N3CC[C@@H](C2)[C@@H]13 (some centres not stated)	·	·	-8%	-11%
COC(=O)c1c(NC(=O)/C=C/C(=O)O)sc(C)c1-c1ccc(C(C)C)cc1	0%	25µM*	-8%[57.1 µM]	4%[57.1 µM]
COc1cc2nc(NC3CCN(C)CC3)nc(NC3CCN(C)CC3)c2cc1OC	·	·	-31%	17%
CCc1cccc2c3c([nH]c12)[C@@](CC)(CC(=O)O)OCC3	13µM*	?	·	·
C=C1C=C(C(F)F)n2ncc(C(=O)NCc3ccc(Cl)cc3Cl)c2N1	·	·	13%	15%
CCCCn1c(SCC(=O)c2ccc3c(c2)OCCO3)nnc1-c1ccco1	-3%	-19%	7.1µM*	-4%
C/C=C1\COC(C(=O)NCc2ccccc2)(C(F)(F)F)C=C1C=C(C)C (configuration not stated)	·	?	3.2µM*	0%
CCN1CCN(C(c2cccc(OC)c2)c2c(O)cc(C)n(Cc3ccco3)c2=O)CC1 (configuration not stated)	-8%	-9%	11µM*	2%[57.1 µM]
CCOC(=O)c1cc2c(=O)n3cccc(C)c3nc2n(Cc2ccco2)c1=NC(=O)c1ccccc1	1%	-3%	56µM*!	3%[11.4 µM]
c1ccc(-c2nn[nH]n2)c(Nc2cccc3c2CCCC3)c1	18µM*	40µM*	·	·
Cc1cc(C)nc(SCC(=O)OCC(=O)Nc2nc3ccccc3s2)n1	-4%	-11%	4%[57.1 µM]	9%[57.1 µM]
CCOC(=O)/C=C1\CN(Cc2cc(OC)c(OC)c(OC)c2)S(=O)(=O)c2ccc(C(F)(F)F)cc21	-9%	-5%	50µM*!	0%[57.1 µM]
COc1ccc2[nH]c(C)c(C(=O)CNc3nccs3)c2c1	·	·	0%	2%
O=C(/C=C/c1ccccc1)c1ccc(NC2=NCCCS2)cc1	-10%	?	-31%	-5%
C/C(CC1CC2=C(CC1(C)C)C(C)(C)CCC2)=N\NC(N)=S (configuration not stated)	-7%	79µM*	-18%	-10%
CCC/C=C1/CCCOC(C(=O)NCc2ccc(C)o2)(C(F)(F)F)C1 (configuration not stated)	-19%	50µM*	13µM*	-9%
CC(=O)NS(=O)(=O)c1ccc(NC(=O)c2ccccn2)cc1	1%	-4%	12%	0%
CS(=O)(=O)Nc1cccc(-c2nc(Nc3ccc(F)cc3)c3ccccc3n2)c1	-12%	3%	·	·
CCCCCCCCCCCCCCCCOC[C@H](COP(=O)([O-])OCC[N+](C)(C)C)OC(=O)CCCCCCCC(=O)O	16µM*	?	·	·
CCCN1C(=O)/C(=c2\sc3nc(=O)c(Cc4ccc(C)cc4)nn3c2=O)c2ccccc21	-7%	?	?	-7%
CNc1c(Br)cc(/C=C2\C=Cc3ccccc32)cc1Br	·	·	-30%	3%
CC(C)NC(=O)c1cc(-c2ccco2)nn1-c1ccc(Cl)cc1	?	?	20µM*	4%
SMILES	GCN5L2 inh	VDR inhibitor	rTrxR1 inhibitor	TrxR1 substrate
N#CC1(NC(=O)Cn2ncc(Cl)c(Cl)c2=O)CCCCC1	-10%	5%	5µM*	9%[57.1 µM]
COC(=O)N1C(=O)[C@@](CC(C)C)(c2ccccc2)N1C(=O)OC	3%	·	·	·
CC(=O)c1ccc(NC(=O)c2noc3c2CCC3)cc1	?	-12%	50µM*	-10%
O=C(CCl)Nc1ccccc1Sc1ccc(Cl)cc1	-4%	-2%	8.9µM*	-9%
CCOc1cccc(CNc2ccc(O)cc2)c1OCc1ccc(Cl)cc1Cl	0%	50µM*	?	1%[57.1 µM]
CC(=O)Nc1ccc(C(=O)/C=C/c2ccco2)cc1	5%	?	45µM*	-11%
O=C(CC(Nc1cccc(Cl)c1Cl)C(=O)O)c1ccccc1 (configuration not stated)	3%	?	40µM*	2%
Cc1cccc(NC2=C(C#N)C(=O)NC3(CCCC3)S2)c1	-17%	20µM*	-21%[57.1 µM]	-4%
CCCc1cc(CN2CCOCC2)c(O)c(CN2CCOCC2)c1O	·	22µM*	1.6µM*	2%[11.4 µM]
NS(=O)(=O)c1cc2c(cc1C(F)(F)F)N[C@H](Cc1ccccc1)NS2(=O)=O	0%[21.4 µM]	-15%	·	·
COc1ccc(CNC(=O)c2cccc(NC3=NC4CS(=O)(=O)CC4S3)c2)cc1 (configuration not stated)	0%	-1%	2%[57.1 µM]	2%
COc1ccc(C2=Nn3c(nnc3-c3ccccc3Cl)SC2)cc1OC1CCCC1	-19%	-6%	7.1µM*	-11%
O=C(CCl)N(CCc1ccccc1)CCc1ccccc1	0%	-15%	11µM*	0%
N#CC(C#N)=C1C=CC=CN1/C(=C\c1ccco1)C(=O)c1ccc(-c2ccccc2)cc1	-9%	?	7.1µM*	2%
Nc1c(N=Nc2ccc([N+](=O)[O-])cc2)c(S(=O)(=O)O)cc2cc(S(=O)(=O)O)c(/C=C/c3ccccc3)c(O)c12	·	·	19%	-15%
Cc1ccc(S(=O)(=O)/N=C(/NC(=S)Nc2cccc(C)c2)c2ccccc2)cc1	-6%	?	?	-2%
CC1(C(=O)O)NCCc2cc(O)c(O)cc21 (configuration not stated)	-15%	-13%	·	·
CN1C(=O)CC(Nc2cccc3cccc(N)c23)C1=O (configuration not stated)	-9%	-17%	45µM*	1%
O=C(CCC(=O)N1CCSc2ccccc21)NCc1cccc(Cl)c1	4.5µM*	-7%	12%[57.1 µM]	3%[57.1 µM]
N#Cc1c(N)n(-c2ccccc2)c(=O)c2cc([N+](=O)[O-])ccc12	-8%	45µM*	17%[57.1 µM]	-1%
O=C(Nc1ccc(Br)cc1)c1cc([N+](=O)[O-])cc([N+](=O)[O-])c1	-21%	-7%	7%	-2%
CC(C)(C)OC(=O)N1CCN(/[N+]([O-])=N/Oc2ccc([N+](=O)[O-])cc2[N+](=O)[O-])CC1	·	·	?	15%
O=C(Nc1ccc(Cl)cc1Cl)[C@@H]1CC=C[C@@H]2CCN(C3CCCCC3)C(=O)[C@@H]21	·	·	-21%	-9%
CCOc1ccc(N2C(=O)CC(N3CCN(c4ccc([N+](=O)[O-])cc4)CC3)C2=O)cc1 (configuration not stated)	0%	7%	25µM*	-3%
CCCCCCCCCCCCCCCC[N+](C)(C)CC	-2%	-5%	24%	7%
COc1ccc(/C=C2\CCc3ccccc3C2=O)cc1Cn1cccn1	18µM*	-25%	-9%	-15%
CC(CC(=O)N1CCN(C(=O)c2ccccc2)CC1)c1ccccc1 (configuration not stated)	-9%	-3%	18%	10%[57.1 µM]
